Source: PubChem
RXFP1 agonist = agonists of human relaxin receptor RXFP1; Q9HBX9; hit rate 0.3% among 370,000; HEK293T-RXFP1 cAMP TR-FRET, 30 min; response scale: percent of porcine relaxin response, buffer zero; Potency, µM (titrated, usually from 57.5 µM), for the others: at the highest dose activation, actives largely listed as activators; active = well fitted activation curve with a large enough effect; inconclusive = small, poorly fitted or top-dose-only effect; also: potency is read from the fitted curve at half-maximal effect; % is scaled to controls: 0 for no effect and ±100 for the full control effect; nearly all actives have a fitted effect of over 60% in size
Target sequence (Q9HBX9 whole entry, looked up): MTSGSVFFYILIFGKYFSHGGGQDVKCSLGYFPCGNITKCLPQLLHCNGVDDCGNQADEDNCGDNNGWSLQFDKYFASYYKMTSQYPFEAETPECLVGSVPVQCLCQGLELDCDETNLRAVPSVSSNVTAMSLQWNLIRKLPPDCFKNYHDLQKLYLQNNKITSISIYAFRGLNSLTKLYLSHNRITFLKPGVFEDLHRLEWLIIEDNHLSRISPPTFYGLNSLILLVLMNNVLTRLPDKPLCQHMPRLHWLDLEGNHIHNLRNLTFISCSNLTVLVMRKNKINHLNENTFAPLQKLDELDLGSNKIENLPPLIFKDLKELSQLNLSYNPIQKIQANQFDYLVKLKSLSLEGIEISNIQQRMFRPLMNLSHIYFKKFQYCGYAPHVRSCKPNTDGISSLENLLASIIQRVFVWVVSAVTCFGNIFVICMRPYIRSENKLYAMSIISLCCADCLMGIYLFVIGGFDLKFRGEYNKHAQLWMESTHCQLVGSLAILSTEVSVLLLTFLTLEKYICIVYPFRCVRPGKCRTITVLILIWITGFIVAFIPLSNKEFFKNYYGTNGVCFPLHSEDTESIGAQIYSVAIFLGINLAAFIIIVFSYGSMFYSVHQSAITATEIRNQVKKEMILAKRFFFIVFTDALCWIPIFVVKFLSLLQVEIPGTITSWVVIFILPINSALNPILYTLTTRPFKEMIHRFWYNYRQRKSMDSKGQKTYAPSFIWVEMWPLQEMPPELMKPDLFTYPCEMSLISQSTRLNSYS
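Agonist response is measured as cAMP accumulation in an RXFP1-transfected HEK293T line under PDE4 inhibition. Values are scaled between buffer-only and 29 nM porcine relaxin, and EC50s come from standard Hill equation fits.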
gsp antagonist = antagonizes gsp, the McCune-Albright syndrome mutation. gsp-mutant cells, cAMP HTRF, 30 min. Potency, µM (top dose mostly 76.9 µM), for the others: at the top dose activity change, negative = inhibition, actives largely listed as inhibitors. hit rate 0.4% among 340,000. AID 624288; calls by dose curve; cell line not stated here;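 also: intracellular cAMP measured with PDE inhibitor Ro 20-1724 present during compound exposure; potency is read from the fitted curve at half-maximal effect; % is scaled to controls: 0 for no effect and ±100 for the full control effect; nearly all actives have a fitted effect of over 65% in size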
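Cells, 2000/well, grown 16–24 h in DMEM 10% FBS with 0.5 mg/ml G418, then compounds plus […] (300 uM addition stock), 30 min at 37C. cAMP read by HTRF (cAMP-d2 and anti-cAMP antibody-K in lysis buffer) after 30 min RT.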
gsp agonist = activates gsp, the McCune-Albright syndrome mutation; gsp mutant cells, cAMP HTRF, 30 min; hit rate 0.13% among 340,000; Potency, µM (series often up to 76.9 µM), inactives show top-dose activation (cAMP increase), hits mostly activators; active = well fitted activation curve with a large enough effect; inconclusive = small, poorly fitted or top-dose-only effect, or another doubt; inactive = no such curve, though single readings can be large or run the other way; cell line not stated here;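 also: phosphodiesterase inhibitor Ro 20-1724 added with compounds to block cAMP breakdown; potency is read from the fitted curve at half-maximal effect; nearly all actives have a fitted effect of over 60% in size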
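Cells stably selected in G418 were plated at 2000/well, grown 16-24 hr, then given compounds in DMSO with the PDE inhibitor […] (300 uM solution added) for 30 min at 37C; cAMP was read by HTRF.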
ClpP mod = qHTS Assay for Activators of ClpP. AID 651965, 2013. Potency, µM (doses to about 57.5 µM), inactives show at the highest dose activity change, negative = active. purified B. subtilis ClpP, FRET peptide cleavage, 20 min. ATP-dependent Clp protease proteolytic subunit (Bacillus subtilis (strain 168)), P80244. hit rate 1.9% among 340,000; active = well fitted falling curve with a large enough effect; inconclusive = small, poorly fitted or top-dose-only effect; inactive = no such curve, though single readings can be large or run the other way; also: potency is read from the fitted curve at half-maximal effect; the source files actives as falling curves though it sought activators and does not explain the sign; nearly all actives have a fitted effect of over 65% in size
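Buffer: 100 mM Tris/HCl pH8, 100 mM KCl, 0.05% low protease BSA, 2.5% glycerol, 0.01% Tween-20. ClpP 10 microg/mL final; 20 min RT; delta FRET normalized to ADEP and DMSO controls.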
pAkt inh = Akt phosphorylation inhibition | Neuro2A IGF-stimulated pAkt S473 HTRF, 20 min; hits give low values | activity change, % for hits at 50 µM | hit rate 0.32% among 360,000 | AID 651550; in the data active = activity change below about -80%; inconclusive = mostly about -51% to -80%; also: % is scaled to controls: 0 for no effect and ±100 for the full control effect
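Neuro2A cells in DMEM with 0.5% FBS, overnight at 37 deg C, given compound at single 50 µM final, then IGF (6 nM final) for 20 min at 37 deg C. Lysed; phospho-Akt Ser473 by HTRF after 24 h, 665/615 ratio.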
RXFP1 antag = blocks the human relaxin receptor RXFP1; HEK293-RXFP1, relaxin-stimulated cAMP HTRF, 30 min; hits give low values; hit rate 0.59% among 350,000; Q9HBX9; activity change, negative = inhibition, % at 57.5 µM;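 active = activity change of -60% or lower, but not beyond a set lower limit; inconclusive = change between -60% and -40%, or beyond the set limit; inactive = change above -40%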; also: % is scaled to controls: 0 for no effect and ±100 for the full control effect
Active calls of the source: *; ! = not active in a repeat; [ ] = another dose, or the depositor's remark. This is a sample that favours compounds with a hit; in the whole collection about 2.7% have one here.

Results for Cc1cc(NC(=O)C(C)SCC(=O)Nc2cc(Cl)ccc2N2CCN(C)CC2)no1 (configuration not stated) ?
RXFP1 agonist: 0.5%; gsp antagonist: -0.1%; gsp agonist: 1.1%[15.4 µM]; ClpP mod: -4.5%; pAkt inh: inactive; RXFP1 antag: -15.6

What do the screens show for `CN(C)c1ccc(/C=C/c2c(Br)cnc3ccccc23)cc1`?
ClpP mod: 1.1%

What do the screens show for `O=c1[nH]c(Nc2ccccc2)cc2ccccc12`?
RXFP1 agonist: 0.0%; gsp antagonist: 5.7%; gsp agonist: 1.1%; ClpP mod: 28.2µM*; pAkt inh: inactive; RXFP1 antag: 2.1

What do the screens show for `Cc1ccc(-n2nc(CO)c(C(=O)NCCC(C)C)n2)cc1C`?
RXFP1 agonist: 0.1%; ClpP mod: inconclusive; RXFP1 antag: -36.9

Results for Cc1cccc(C(=O)NC(=S)NNC(=O)c2cccs2)c1 ?
RXFP1 agonist: -0.6%; gsp antagonist: 9.5%; gsp agonist: 0.2%; ClpP mod: -1.7%; pAkt inh: inactive; RXFP1 antag: 13.6

What do the screens show for `COc1cccc(CNC(=O)c2nn(-c3ccccc3Cl)nc2CO)c1`?
RXFP1 agonist: -2.0%; ClpP mod: -9.2%; RXFP1 antag: -18.8

How did CC(C)=CC(=O)Nc1ccccc1Br do in these assays?
RXFP1 agonist: 1.7%; gsp antagonist: 2.5%; gsp agonist: -2.0%; ClpP mod: 1.26µM*; pAkt inh: inactive; RXFP1 antag: 7.4

How did COc1ccc(-n2c(=S)[nH]c3cc(C(=O)Nc4ccc(F)cc4)ccc3c2=O)c(OC)c1 do in these assays?
RXFP1 agonist: 3.4%; gsp antagonist: 39.8µM*; gsp agonist: 5.4%; pAkt inh: inactive; RXFP1 antag: inconclusive

What do the screens show for `Cc1ccc(NC(=O)c2ccc(Br)cc2)c(C(=O)c2ccccc2)c1`?
RXFP1 agonist: -0.2%; ClpP mod: 1.0%; RXFP1 antag: -13.4

Results for O=C(NCCNC(=O)c1ccccc1O)c1ccccc1O ?
RXFP1 agonist: -2.4%; gsp antagonist: -6.9%; gsp agonist: -21.1%; ClpP mod: -1.6%; pAkt inh: inactive; RXFP1 antag: -3.6

How did Cc1ccc(N2CC(NC(=O)C(=O)c3c[nH]c4ccccc34)CC2=O)cc1 (configuration not stated) do in these assays?
RXFP1 agonist: 5.0%; ClpP mod: -0.5%; RXFP1 antag: -10.8

What do the screens show for `Cc1cc2oc(C(=O)Nc3ccc(S(=O)(=O)N(C)c4ccccc4)cc3)cc(=O)c2cc1C`?
RXFP1 agonist: 1.1%; ClpP mod: -1.1%; RXFP1 antag: 1.2

Results for COc1ccc(CNC(=O)COC(=O)c2cc(-c3ccc(Cl)s3)nc3ccccc23)cc1 ?
RXFP1 agonist: 1.9%; gsp antagonist: -3.2%; gsp agonist: 21.7%; ClpP mod: 25.1µM*; pAkt inh: inactive; RXFP1 antag: 1.1

What do the screens show for `Cn1c(=O)[nH]c(=O)c2[nH]c(CO)nc21`?
gsp antagonist: -4.0%; gsp agonist: -24.2%; ClpP mod: 1.2%; pAkt inh: inactive; RXFP1 antag: -11.4

Results for Cc1ccccc1OCc1nnc(SCC(=O)Nc2ccc3nc(SCC(=O)NC(C)(C)C)sc3c2)n1C ?
RXFP1 agonist: 0.9%; gsp antagonist: 31.6µM*; gsp agonist: inconclusive; ClpP mod: -5.0%; pAkt inh: inactive; RXFP1 antag: -7.0

What do the screens show for `COc1cccc(NC(=O)CN(C)C(=O)c2cc(-c3ccc(F)cc3)nc3ccccc23)c1`?
RXFP1 agonist: -2.0%; gsp antagonist: 39.8µM*; gsp agonist: -18.4%; ClpP mod: inconclusive; pAkt inh: inactive; RXFP1 antag: inconclusive

Results for NC(=O)C1CCN(C(=O)c2cc(-c3ccc(Cl)s3)nc3ccccc23)CC1 ?
gsp antagonist: -10.3%; gsp agonist: 12.4%; ClpP mod: 4.1%; pAkt inh: inactive; RXFP1 antag: 7.0

Results for Cc1cccc(C)c1NC(=O)CSc1nnc(-c2ccco2)c(-c2ccco2)n1 ?
RXFP1 agonist: 0.0%; gsp antagonist: -9.3%; gsp agonist: 9.0%[15.4 µM]; ClpP mod: 1.3%; pAkt inh: inactive; RXFP1 antag: -67.8*

How did Oc1ccc2ccccc2c1CN1CCN(c2ccccc2F)CC1 do in these assays?
RXFP1 agonist: 6.8%; gsp antagonist: 5.5%; gsp agonist: -33.0%; ClpP mod: 11.2µM*; pAkt inh: inactive; RXFP1 antag: -2.0

How did Cc1cc(C)c(CN2CCN(Cc3ccc(C)o3)C(CCO)C2)c(-n2cccn2)c1 (configuration not stated) do in these assays?
RXFP1 agonist: 0.3%; gsp antagonist: 1.4%; gsp agonist: 12.5%[15.4 µM]; ClpP mod: 25.1µM*; pAkt inh: inactive; RXFP1 antag: 0.7

How did COC(=O)c1cc(COc2ccc3ccc(=O)oc3c2)c(C)o1 do in these assays?
RXFP1 agonist: 0.6%; gsp antagonist: -4.2%; gsp agonist: 24.6%; ClpP mod: 14.1µM*; pAkt inh: inactive; RXFP1 antag: -10.3

Results for c1ccc(OCCOCCSc2ncccn2)cc1 ?
RXFP1 agonist: 2.0%; gsp antagonist: 4.7%; gsp agonist: -12.2%; ClpP mod: 20µM*; pAkt inh: inactive

How did CC(=O)c1cccc(S(=O)(=O)N2CCC(C(=O)Nc3cccc(C(=O)NC4CC4)c3)CC2)c1 do in these assays?
RXFP1 agonist: 0.3%; gsp antagonist: 3.2%; gsp agonist: -33.1%; ClpP mod: 0.1%; pAkt inh: inactive; RXFP1 antag: 2.9

What do the screens show for `COc1ccc(NC(=O)CC2C(=O)N(c3ccccc3)C(=O)N2C2CCCCC2)cc1` (configuration not stated)?
RXFP1 agonist: 2.7%; ClpP mod: -0.7%

How did CCOc1ccc(C(=O)/C=C/c2cn(CC(O)CN3CCc4ccccc43)c3ccccc23)cc1 (configuration not stated) do in these assays?
RXFP1 agonist: 4.5%; ClpP mod: -0.3%

How did COc1cccc(-c2cc3nc(C)c(C)c(N4CCN(C(=O)c5ccoc5)CC4)n3n2)c1 do in these assays?
gsp agonist: -15.7%; ClpP mod: -24.1%; pAkt inh: inactive; RXFP1 antag: 5.0

Results for COCCn1c(N)c(C(=O)OCc2ccccc2)c2nc3ccccc3nc21 ?
RXFP1 agonist: -0.5%; gsp antagonist: -5.9%; gsp agonist: 12.0%; ClpP mod: 7.94µM*; pAkt inh: inactive; RXFP1 antag: 16.7
